Shown are actives, neighbours in structure and some others; about 3.5% of the full set was active somewhere.
TEAD-YAP inh: TEAD-YAP interaction inhibition | 1.4% of 640,000 active | HEK-TIYL cells, TEAD-Gal4/YAP UAS-luciferase luminescence | inhibition, % at 9.12 µM; in the data active = inhibition above about 32%;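 note: 0% = median of test compound wells and 100% = reference inhibitor wells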
MITF primary: human MITF inhibition, primary screen; AlphaScreen MITF homodimerization, bead proximity signal; inhibition, % at 2.6 µM; 0.91% of 650,000 active; O75030; in the data active = inhibition above about 50%;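 note: 0% = vehicle wells with protein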
GPR151 ag: activates the human receptor GPR151; Q8TDV0; PathHunter beta-arrestin GPR151 cells, luminescence; activation, % at 11.2 µM; 1% of 650,000 active; AID 1508602; in the data active = activation above about 4.9%;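 note: 0% = median of compound wells and 100% = cells with positive control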
FBW7 activator: activators of human E3 ligase FBW7 | AlphaScreen FBW7–phospho-cyclin E peptide binding, activator screen | normalized activity (activation), % at 26.1 µM | 0.13% of 650,000 active; in the data active = normalized activity above about 1.9%;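 note: purified mutant Fbw7 with reduced substrate affinity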
Target sequence (Q969H0 whole entry, looked up): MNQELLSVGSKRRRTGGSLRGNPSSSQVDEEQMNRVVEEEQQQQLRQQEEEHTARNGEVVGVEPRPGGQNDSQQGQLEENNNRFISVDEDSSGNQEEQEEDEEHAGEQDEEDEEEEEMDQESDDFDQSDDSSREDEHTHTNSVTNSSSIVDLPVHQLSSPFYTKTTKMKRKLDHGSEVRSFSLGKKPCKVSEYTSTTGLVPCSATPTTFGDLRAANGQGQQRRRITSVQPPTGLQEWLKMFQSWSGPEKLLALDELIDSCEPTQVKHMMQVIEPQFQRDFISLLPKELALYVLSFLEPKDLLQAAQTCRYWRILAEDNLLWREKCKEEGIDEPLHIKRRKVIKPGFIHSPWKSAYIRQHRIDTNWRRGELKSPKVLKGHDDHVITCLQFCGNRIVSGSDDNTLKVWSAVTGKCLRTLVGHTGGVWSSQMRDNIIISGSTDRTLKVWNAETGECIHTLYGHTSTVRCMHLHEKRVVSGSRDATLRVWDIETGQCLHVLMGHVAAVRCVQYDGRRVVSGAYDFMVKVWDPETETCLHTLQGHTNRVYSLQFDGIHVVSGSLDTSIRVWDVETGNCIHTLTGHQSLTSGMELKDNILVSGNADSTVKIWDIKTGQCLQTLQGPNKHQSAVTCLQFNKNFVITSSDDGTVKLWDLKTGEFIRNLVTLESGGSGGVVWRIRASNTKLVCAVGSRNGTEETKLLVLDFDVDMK
* marks the source's active call; other numbers are inactive results; . = no result shown.

SMILES	TEAD-YAP inh	MITF primary	GPR151 ag	FBW7 activator
CCOc1ccc2c(c1)C(C)=CC(C)(C)N2S(=O)(=O)c1ccc(Cl)cc1	60.3*	5.2	-0.1	-0.1
CC(=O)/C(N=Nc1ccccc1)=C(/O)C(F)(F)F	3.6	6.7	-0.2	0.1
CCN(CC)c1ccc(Nc2nc(-c3c(C)nc4ccccn34)cs2)cc1	12.3	22.1	3.3	-0.7
CC(=O)c1cccc(NC(=O)/C=C/c2ccc(Cl)cc2)c1	-24.5	6.4	-1.0	0.2
c1ccc(CN2CCC(Nc3nc(Nc4ccc(-n5ccnc5)cc4)nc4c3ncn4-c3ccsc3)CC2)cc1	42.3*	13.1	0.1	-0.2
COc1ccc(C(=O)[C@@H]2[C@@H](c3cccnc3)C(C#N)(C#N)[C@H]3C=Cc4ccccc4N23)cc1	58.4*	12.1	2.5	0.3
COc1ccc(S(=O)(=O)N2CCN(Cc3ccccc3F)CC2)cc1	4.7	7.3	0.7	-0.2
COc1ccc(OC)c(C2CC(=O)c3c([nH]c(C(=O)OCCOC(C)C)c3C)C2)c1 (stereo not given)	45.1*	-7.0	0.9	-0.2
Cc1ccc(Nc2nc(-c3c(C)nc4ccccn34)cs2)c(C)c1	53.1*	-2.1	-0.5	-0.1
Cc1cc(C=C2C(=O)N(C)C(=S)N(C)C2=O)c(C)n1-c1ccc(Cl)c(C(=O)O)c1	2.7	68.5*	-0.7	-0.4
Cn1cccc1/C=C1\Cc2ccccc2C1=O	-28.2	2.0	-4.2	-0.1
COc1ccc(Nc2nnc(-c3ccccc3)c3ccccc23)cc1C(N)=O	5.8	-5.5	0.3	0.0
CCOc1ccc(-n2cc(-c3ccccc3)c3c(SCc4ccc(F)cc4)ncnc32)cc1	5.2	-2.5	1.1	0.5
FC(F)(F)c1cccc(CNc2nc(NCc3cccnc3)nc3c2ncn3-c2ccsc2)c1	55.9*	1.0	1.0	0.0
C=CCOC(=O)C1=C(C)NC(=O)NC1c1ccc(OCCC)cc1 (stereo not given)	55.0*	3.4	-1.6	0.6
O=c1c(CN2CCN(c3cccc(Cl)c3)CC2)coc2ccccc12	43.2*	53.1*	0.4	-0.1
O=C(CSc1nc2ccccc2c(=O)n1CCC1=CCCCC1)c1ccc(Br)cc1	-11.6	-8.4	0.3	0.0
Cc1ccccc1CN1C(=O)CSc2ccc(C(=O)N3CCN(c4ccccn4)CC3)cc21	44.9*	4.0	3.2	-0.1
Nn1c(SCc2cc(=O)oc3cc(O)c(O)cc23)nnc1-c1ccncc1	-5.7	85.2*	0.3	-0.7
Cc1ccc2nc(-c3ccc(NC(=O)c4cc(I)ccc4Br)cc3)oc2c1	-28.7	7.3	-0.8	-0.2
O=c1c(CN2CCN(Cc3ccc4c(c3)OCO4)CC2)coc2ccccc12	57.1*	42.5	-0.7	-0.2
COc1cc(/C=C(\C#N)C(=O)NC(C)c2ccccc2)cc(Br)c1O (stereo not given)	7.1	5.1	0.6	-0.1
CCOc1ccccc1NC(=O)C(C)Oc1ccccc1 (stereo not given)	-0.8	-13.1	0.3	0.0
COCC(C)n1c(C)cc(C(=O)COC(=O)c2oc3ccccc3c2C)c1C (stereo not given)	-0.2	5.1	-0.8	0.0
Cc1cc2[nH]c(=S)n(Cc3ccccc3Cl)c2cc1C	49.6*	-0.1	1.8	-0.1
SMILES	TEAD-YAP inh	MITF primary	GPR151 ag	FBW7 activator
O=C(CNC(=O)c1ccco1)N/N=C/c1ccccc1Cl	4.6	10.7	1.0	0.0
c1ccc(CSc2nn3cnnc3s2)cc1	58.1*	-8.1	0.1	-0.2
O=C(O)CN1C(=O)SC(Nc2ccccc2)C1=O (stereo not given)	-6.5	0.1	-2.8	-0.2
COC(=O)c1ccccc1OC(=O)c1ccc2c(c1)C1C=CCC1C(C(=O)O)N2 (stereo not given)	7.2	68.3*	0.1	-0.5
COc1cc(SC)ccc1C(=O)N1CCN(Cc2ccc3c(c2)OCO3)CC1	31.9*	7.2	0.9	0.0
O=C(c1cnccn1)N1CCc2c(nc(N3CCCCC3)[nH]c2=O)C1	2.1	14.9	-0.2	0.0
O=C(Nc1ccc(-c2nc3cccnc3s2)cc1)c1ccccc1	-48.4	-3.2	-2.6	0.2
CNS(=O)(=O)c1ccc(N/C=C(\C#N)c2nc3ccccc3o2)cc1	-29.9	12.3	1.4	0.3
O=C1/C(=C/c2ccco2)SC(=S)N1NS(=O)(=O)c1ccccc1	8.4	59.5*	1.7	0.0
CCN1CCN(C(=O)c2cc3c(=O)[nH]c4ccc(C)cc4c3s2)CC1	37.4*	18.4	1.0	0.0
c1ccc2nc(-c3nc4ccccc4o3)ccc2c1	77.4*	-0.4	-10.1	0.0
CCc1ccc(NC(=O)COC(=O)c2cc(=O)c3cc(F)ccc3o2)cc1	-0.5	-4.5	0.3	2.8*
OCc1ccc(-c2cnc3ccc(NCc4cccs4)nn23)cc1	35.0*	-8.4	-1.1	0.1
N#CC1=C(N)C(C#N)(C#N)C(c2cccc3ccccc23)C2CCCC=C12 (stereo not given)	-8.4	-0.5	0.6	-0.1
COC(=O)c1ccccc1NC(=O)C(=O)NC1CC1	13.1	-3.0	1.0	-0.1
Cc1ccc(S(=O)(=O)N2C(=O)CCC2c2nc(-c3ccccn3)no2)cc1 (stereo not given)	38.9*	4.7	-0.2	-0.4
COc1cc(Nc2cc(C)nc(Nc3cccc(N(C)C)c3)n2)cc(OC)c1OC	48.0*	-8.3	0.5	-0.3
COc1cccc(C(=O)NCc2nnc(SCC(=O)N3N=C(c4cccs4)CC3c3ccc(F)cc3)n2C)c1 (stereo not given)	4.3	17.5	0.3	0.3
O=C(NCc1nc(NCCCc2ccccc2)c2ccccc2n1)c1ccsc1	34.0*	-8.9	-0.2	0.3
Cc1c(Br)c(O)c(Br)c2sc(=O)oc12	4.2	78.8*	0.1	-0.5
O=C(Nc1ccc(Oc2ccc(Cl)c3cccnc23)c(Cl)c1)c1ccccc1	12.7	7.0	1.7	0.1
COc1ccc(C)cc1NC(=O)c1sc2nc3n(c(=O)c2c1C)CCCC3	-0.4	-0.9	1.7	-0.2
N#CSCCCOc1ccc2ccccc2c1	47.4*	3.8	1.2	0.6
O=C(Nc1ccc(S(=O)(=O)N2CCc3ccccc32)cc1)c1cccs1	-4.8	-1.9	0.1	0.2
C[C@H]1O[C@@H](O[C@H]2[C@@H](O)C[C@H](O[C@H]3[C@@H](O)C[C@H](O[C@H]4CC[C@@]5(C)[C@H](CC[C@@H]6[C@@H]5C[C@@H](O)[C@]5(C)[C@@H](C7=CC(=O)OC7)CC[C@]65O)C4)O[C@@H]3C)O[C@@H]2C)C[C@H](O)[C@@H]1O	.	7.7	0.2	0.1
SMILES	TEAD-YAP inh	MITF primary	GPR151 ag	FBW7 activator
CCN(CC)C(=O)N1c2ccccc2CCc2ccccc21	41.9*	-1.4	1.0	-0.1
Clc1ccc(-c2cc3c(nn2)Nc2ccccc2N3)cc1	85.7*	7.8	-5.3	0.2
O=C1CCCN1CCCNc1nc(Nc2ccc(N3CCOCC3)cc2)nc2c1ncn2-c1ccsc1	59.5*	-1.2	-0.9	-0.3
O=S(=O)(O)c1cc(I)c(O)c2ncccc12	0.4	122.8*	-0.3	-0.4
Cc1ccsc1-c1nc(C(N)=O)c2[nH]c(=O)n(Cc3ccccc3)c2n1	-6.3	9.8	0.3	0.2
CCN(Cc1ccccc1)C(=O)c1sc2nc3n(c(=O)c2c1C)CCCC3	37.2*	10.4	1.5	0.6
CC(=O)N1C(=S)NC(=O)/C1=C/c1cc2cc(C)ccc2nc1N1CCOCC1	37.6*	-0.7	0.6	0.0
Fc1cc(-c2nc(Nc3ccc(-n4cnc(-c5ccccn5)c4)cc3)ncc2F)cc(N2CCOCC2)c1	54.0*	7.1	0.0	-1.5
Cc1ccc(-c2[nH]nc3c2C(c2ccccc2C(F)(F)F)C(C#N)=C(N)O3)cc1 (stereo not given)	3.1	6.9	0.2	0.2
CC(=O)ON1C(=O)c2cccc3c(Br)ccc(c23)C1=O	6.9	5.2	-1.0	0.0
O=C(CCCCCn1c(SCc2cccc([N+](=O)[O-])c2)nc2ccccc2c1=O)NCc1ccco1	2.3	16.0	1.1	0.1

High-throughput results (PubChem)
